This is a sample that favours compounds with a hit; in the whole collection about 9.5% have one here.
Tau fibril ThT: tau fibrillization inhibition (ThT binding); P10636; recombinant tau K18 P301L, heparin-induced fibrillization, ThT fluorescence; Potency, µM (top dose mostly 57.4 µM), for the others: top-dose activity, negative = inhibition, hits mostly inhibitors; 2.1% of 270,000 active; AID 1460; further: nearly all actives have a fitted effect of over 55% in size
Target sequence (P10636 561-689 P618L limits assumed): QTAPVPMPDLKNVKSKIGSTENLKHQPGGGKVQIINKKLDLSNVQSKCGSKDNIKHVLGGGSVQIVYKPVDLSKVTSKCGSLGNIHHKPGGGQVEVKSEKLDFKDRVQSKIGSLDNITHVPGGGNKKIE
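ThT emission at 510 nm, taken 1 hr after adding 30 uM dye, quantifies aggregates formed when 20 uM heparin acts on human tau K18 P301L for 6 hr at 37 C.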
NPSR antagonist: neuropeptide S receptor (human) antagonism, cAMP; CHO-NPSR cells, cAMP TR-FRET, antagonist mode; Q6W5P4; Potency, µM (highest dose often 38.3 µM), without a hit: at the highest dose activity change, negative = inhibition, hits mostly inhibitors; 1% of 220,000 active; further: nearly all actives have a fitted effect of over 50% in size
Target sequence (Q6W5P4 whole entry, looked up): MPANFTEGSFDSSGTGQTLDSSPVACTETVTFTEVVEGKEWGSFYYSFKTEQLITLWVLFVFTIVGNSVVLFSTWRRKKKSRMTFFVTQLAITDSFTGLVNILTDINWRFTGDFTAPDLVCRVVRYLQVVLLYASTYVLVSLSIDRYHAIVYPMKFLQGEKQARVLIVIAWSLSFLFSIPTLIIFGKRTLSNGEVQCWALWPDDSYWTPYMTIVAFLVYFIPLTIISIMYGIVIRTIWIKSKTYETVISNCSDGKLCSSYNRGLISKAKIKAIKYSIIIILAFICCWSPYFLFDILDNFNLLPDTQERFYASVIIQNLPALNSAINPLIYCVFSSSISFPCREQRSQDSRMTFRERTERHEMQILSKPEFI
ALDH1A1 inh: ALDH1A1 (human) enzyme inhibition | Potency, µM (highest dose often 75.3 µM), for inactives: top-dose activity, negative = inhibition, hits mostly inhibitors | Purified ALDH1A1, NADH fluorescence, propionaldehyde substrate | 7.3% of 220,000 active | P00352; active means well fitted inhibition curve with a large enough effect, not every such curve was filed as active; inconclusive means small, poorly fitted or top-dose-only effect, or another doubt; inactive means no such curve, though single readings can be large or run the other way;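 further: plate controls were no enzyme wells and a reference inhibitor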
Tau fluor cs: counter-screen for tau fibril formation inhibitors | tau K18 P301L Alexa594 fluorescence, heparin fibrillization | Potency, µM (series often up to 57.7 µM), inactives show at the highest dose activity change, negative = decrease | AID 1463 | 0.93% of 280,000 active; further: nearly all actives have a fitted effect of over 55% in size
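Human tau K18 P301L (15 uM unlabeled, 0.24 uM Alexa 594-labeled) in 100 mM sodium acetate pH 7 with 20 uM heparin, 6 hr at 37 C. ThT 30 uM added, 1 hr ambient; Alexa 594 FP and total fluorescence read at 555/632 nm.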
HPGD block: inhibitors of human 15-hydroxyprostaglandin dehydrogenase (HPGD); AID 894; purified HPGD, NADH fluorescence kinetic, PGE2 substrate; P15428; Potency, µM, inactives show at the highest dose activity change, negative = inhibition, actives largely listed as inhibitors; 4.3% of 150,000 active; active means well fitted inhibition curve with a large enough effect, not every such curve was filed as active; inconclusive means small, poorly fitted or top-dose-only effect, or another doubt; inactive means no such curve, though single readings can be large or run the other way
Target sequence (P15428 whole entry, looked up): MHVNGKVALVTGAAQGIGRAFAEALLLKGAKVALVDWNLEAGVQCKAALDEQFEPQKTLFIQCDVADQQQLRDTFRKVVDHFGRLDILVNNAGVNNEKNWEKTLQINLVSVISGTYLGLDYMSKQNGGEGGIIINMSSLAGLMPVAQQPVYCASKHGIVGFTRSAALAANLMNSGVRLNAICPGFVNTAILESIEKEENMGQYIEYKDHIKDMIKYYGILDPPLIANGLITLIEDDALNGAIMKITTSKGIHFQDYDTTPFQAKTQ
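NADH formation kinetics: reaction with 30 uM PGE2 and 1 mM NAD+ (final), 20 nM enzyme, Tris-HCl pH 8 with Tween 20, after 15 min compound preincubation at room temperature. Fluorescence change, last versus first of five reads.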
Tau FP inhib: tau fibrillization inhibition (FP); P10636; K18 P301L tau heparin fibrillization, Alexa594 FP, 6 h; Potency, µM (titrated, usually from 57.7 µM), inactives show at the top dose activity, negative = inhibition, most hits filed as inhibitors; 0.39% of 280,000 active; further: nearly all actives have a fitted effect of over 55% in size
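FP of Alexa 594-tau after heparin (20 uM) induction. Substrate: human K18 P301L, 15 uM unlabeled, 0.24 uM labeled. Buffer 100 mM sodium acetate pH 7. 6 hr, 37 C.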
Numbers without * were called inactive; ? = inconclusive; nt = no result given; [ ] = remark or other dose. Unless noted, the call rests on the fitted dose curve; in most records, active means well fitted curve in the direction sought with a large enough effect; inconclusive means small, poorly fitted or top-dose-only effect, or another doubt; inactive means no such curve, though single readings can be large; an effect the other way counts as inactive or inconclusive. Unless noted, on the % scale 0 is the no-effect control and ±100 the full control effect; potency means the concentration at half of the fitted maximal effect.

SMILES	Tau fibril ThT	NPSR antagonist	ALDH1A1 inh	Tau fluor cs	HPGD block	Tau FP inhib
COc1cccc(C(=O)NN2c3ccccc3CCc3ccccc32)c1	-1.3%	-5.0%	-7.2%	-2.3%	-21.3%	3.6%
O=C(Nc1ccc2c(c1)OCCO2)C1CCN(c2nnnn2-c2ccccc2)CC1	-7.0%	?	3.55µM*	-7.0%	-3.5%	-1.4%
CC1CCN(Cc2c(O)ccc3c2O/C(=C\c2ccco2)C3=O)CC1	?	-23.2%	25.1µM*	-24.7%	-18.2%	-8.0%
O=C(NC(=S)Nc1ccc(Oc2ccccc2)cc1)c1ccc(Cl)cc1	?	-21.7%[46.1 µM]	14.1µM*	-25.3%	-13.7%	-0.4%
COc1cc(C(=O)O)nc(OC)n1	-4.1%	15.8%	-4.8%	-4.7%	nt	2.0%
O=C(Nc1cnccn1)c1csc2ccccc12	-2.4%	4.5%[46.1 µM]	?	0.4%	-21.3%	4.8%
CCCn1c(-c2ccc(F)cc2)nc2c(NCCCN(C)C)nc(C)nc21	-13.4%	nt	?	-10.5%	-27.1%	3.4%
Cn1cc(/C=N/Nc2ccccc2)c2ccccc21	?	7.7%	8.91µM*	?	nt	7.5%
Cc1ccc(NC2=C(CC(=O)O)C(c3ccccc3)N(c3ccc(C)cc3)C2=O)cc1 (stereo unspecified)	?	-25.0%[46.1 µM]	?	-9.9%	-14.6%	-0.9%
CCOc1ccc(NC(=S)Nc2ccc3nsnc3c2)cc1	2.51µM*	10µM*	3.55µM*	14.1µM*[quencher]	28.2µM*	?
COc1ccc(N/C(C)=C2/C(=O)C(=O)N(CCO)C2c2ccc([N+](=O)[O-])cc2)cc1 (stereo unspecified)	-13.5%	-1.5%[46.1 µM]	11.2µM*	-9.1%	-6.4%	-0.7%
CCCCNC(=O)C1CCC(CNc2c(N3CCC(C)CC3)c(=O)c2=O)CC1 (stereo unspecified)	nt	6.7%	nt	-6.9%	nt	1.0%
COC(=O)c1c(NC(=O)CN2CCC3(O)CCCCC3C2c2ccc(F)cc2)sc(C)c1C (stereo unspecified)	-17.2%	-47.2%	25.1µM*	-9.4%	-21.0%	8.0%
Cc1cc(=O)[nH]c(N/N=C/C2=C(N3CCOCC3)C(=C\c3ccc(Cl)cc3)/CC2)n1	22.4µM*	-14.7%	11.2µM*	-14.2%	-19.6%	2.4%
Cc1ccc(C(=O)O/N=C(\c2ccccc2)c2ccncc2)cc1	-1.3%	23.5%	?	-10.4%	nt	-6.7%
CN1CCC2(CC1)N=C(c1ccc(F)cc1)C(=S)N2C(=O)c1ccccc1	-10.5%	-4.3%[46.1 µM]	22.4µM*	-1.8%	nt	-6.5%
COc1ccc(C(=O)NC(=S)Nc2ccc3c(c2)Cc2ccccc2-3)cc1	?	?	10µM*	-10.0%	-18.0%	-14.4%
CCOc1ccc2oc(-c3ccccc3)c(C(=O)N3CCN(CCO)CC3)c2c1	-12.2%	-1.8%[46.1 µM]	?	-6.4%	?	-0.8%
Cc1ccc(CNC(=O)CN2C(=O)C3(SCC(=O)N3c3ccc(F)c(F)c3)c3ccccc32)cc1 (stereo unspecified)	-9.7%	nt	nt	?	nt	2.2%
C=CCNC(=O)/C(C#N)=C/c1ccc(OS(=O)(=O)c2ccc(C)cc2)c(OC)c1	?	-22.1%	25.1µM*	-4.5%	28.2µM*	?
COc1ccc(-n2c(SCc3nc(-c4ccc(Cl)cc4)no3)nnc2-c2ccncc2)cc1	-5.5%	nt	nt	-7.3%	nt	0.7%
O=C(/C=C/c1ccc(Cl)cc1Cl)c1ccc[nH]1	?	-10.5%	-14.5%	-9.9%	nt	-5.8%
CNc1c(N)c(=O)oc2ccccc12	?	-20.7%	-23.2%	-7.9%	nt	-4.8%
NS(=O)(=O)c1cc2c(cc1Cl)NC(C1C[C@H]3C=C[C@@H]1C3)NS2(=O)=O (stereo partly specified)	-10.1%	-7.9%	1.5%	-12.6%	-9.6%	5.2%
CC(=O)N1CCC2(CC1)CCN(C(=O)Nc1cccc(F)c1)CC2	nt	nt	12.6µM*	nt	-8.6%	nt
SMILES	Tau fibril ThT	NPSR antagonist	ALDH1A1 inh	Tau fluor cs	HPGD block	Tau FP inhib
Cc1cccnc1Nc1nc(-c2ccc(O)cc2)cs1	12.6µM*	-13.9%[46.1 µM]	-4.5%	17.8µM*[quencher]	-9.4%	12.2%
CCOC(=O)c1c(C)[nH]c(C)c1S(=O)(=O)N(C)CC(=O)Nc1cccc(C(F)(F)F)c1	0.2%	nt	nt	-13.7%	nt	-8.7%
C=CCNC(=O)N1CCc2nc(CCCC)c3c(c2C1)CO[C@@H](C)C3	3.0%[11.5 µM]	nt	6.8%[13.5 µM]	1.2%[11.6 µM]	1.1%	-1.9%[11.6 µM]
CN(C)c1ccc(C(CNS(=O)(=O)c2ccc3ccccc3c2)c2c[nH]c3ccccc23)cc1 (stereo unspecified)	-7.3%	-26.8%	-8.8%	8.91µM*[quencher]	-3.7%	7.1%
O=C(COC(=O)Cc1ccc(-c2ccccc2)cc1)NCc1ccc(F)cc1	-4.6%	-4.7%	-4.8%	2.1%	-2.6%	-4.6%
COc1ccccc1Oc1cc(-n2nc(C)cc2C)ncn1	-8.7%	0.9%	?	-7.0%	-4.8%	-6.8%
CC1(C(=O)O)Cc2ccccc2C(=O)O1 (stereo unspecified)	-4.4%	-3.2%[46.1 µM]	-4.9%	-7.5%	-15.1%	1.6%
Cc1ccc(NC2Sc3ccccc3NC2=O)cc1 (stereo unspecified)	15.8µM*	-8.4%	25.1µM*	-21.6%	nt	?
Cc1ccc2occ(/C=N/NC(N)=S)c(=O)c2c1	0.6%	-15.4%[46.1 µM]	?	-4.2%	-20.7%	-8.0%
O=C1C=C(O)c2ccccc2C1=O	?	nt	15.8µM*	-14.4%	?	?
Cc1cc(OCC(=O)N2CCc3ccccc3C2)c2c(-c3ccccc3)cc(=O)oc2c1	?	?	14.1µM*	-16.8%	-18.2%	7.7%
O=C(Nc1ccc(C(O)(C(F)(F)F)C(F)(F)F)cc1)c1ccc(Cl)c([N+](=O)[O-])c1	?	?	-5.2%	12.6µM*[quencher]	-14.8%	-14.3%
Cc1nn(-c2ccccc2)c(N)c1N=Nc1ccc(Cl)cc1	7.94µM*	-20.4%	-1.5%	?	-19.2%	-6.2%
Cn1c2c(c(=O)n(C)c1=O)C(c1ccc(F)cc1)C(C#N)=C(N)O2 (stereo unspecified)	?	-7.4%	5.4%	-15.8%	nt	?
COc1ccc2c(/C=N/NS(=O)(=O)c3ccc(C)cc3)c[nH]c2c1	?	-1.7%[7.67 µM]	nt	12.6µM*[quencher]	nt	13.1%
Cc1cc(/C=C2/NC(=O)N(Cc3ccccc3F)C2=O)c(C)n1C(C)C	?	-22.3%	2µM*	-25.5%	-26.0%	11.7%
COc1ccc2c(c1)CCc1c(C(=O)N3CCCCCC3)noc1-2	?	-20.5%[46.1 µM]	?	-7.6%	10µM*	8.1%
CCC1CCCCN1C(=O)CSc1nnc(-c2c[nH]c3ccccc23)o1 (stereo unspecified)	-13.4%	?	12.6µM*	?	-20.0%	-5.4%
COc1ccccc1CNC(=O)c1ccc2c(c1)nc(C)n2-c1cccc(C)c1	-9.1%	nt	nt	-2.4%	nt	5.8%
Cc1ccc(-n2ccn(CC(=O)NCCc3ccccc3)c(=O)c2=O)cc1C	-9.8%	nt	nt	-4.7%	nt	-3.3%
COc1ccccc1NC(=O)C(Cc1ccccc1)NS(=O)(=O)c1ccc2c(c1)CCN2C(C)=O (stereo unspecified)	-0.6%	nt	nt	-3.3%	nt	1.5%
COc1cc2c(cc1NC(=O)CN1CCN(S(=O)(=O)c3ccc(C)cc3)CC1)oc1ccccc12	-7.3%	-15.0%[46.1 µM]	6.8%	-5.6%	?	9.8%

Source: PubChem
